We go through 2 molecules from the supplement of paper PMC8728848.

About 410 targets per protein were measured; listed, in parts, are those with the strongest signals and a random draw of the rest.

What all share (test): glycan array binding signal (z-score within array); higher = stronger binding
What all share (conditions): glycan notation: IUPAC condensed, linker removed

In assay [1] the target is Fuc(a1-2)Gal. An outline of the steps:
(§1)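 From the Consortium for Functional Glycomics database, 3228 arrays were curated, keeping only those whose protein sequence was available. Binding is given as a within-array Z-score averaged across arrays sharing a protein sequence and across linkers. Negative Z-scores can be read as non-binding.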

For assay [2], the target named is Fuc(a1-2)Gal(b1-3)GalNAc(b1-3)Gal. An outline of the steps: as §1
Assay [3] addresses Fuc(a1-2)Gal(b1-3)GlcNAc(b1-3)Gal(b1-4)Glc. The method, boiled down: as §1
Assay [4] has as its target Fuc(a1-2)[GalNAc(a1-3)]Gal(b1-3)GlcNAc. An outline of the steps: as §1
The target in assay [5] is Fuc(a1-3)[Gal(b1-4)]GlcNAc(b1-4)Gal(b1-4)[Fuc(a1-3)]GlcNAc(b1-4)Gal(b1-4)[Fuc(a1-3)]GlcNAc. The method, boiled down: as §1
Assay [6] deals with Fuc(a1-4)GlcNAc. An outline of the steps: as §1
Assay [7] deals with Gal(b1-3)GalNAc(b1-3)Gal(a1-4)Gal(b1-4)Glc. An outline of the steps: as §1
Assay [8] concerns the target Gal(b1-4)GlcNAc(b1-3)Gal(b1-4)GlcNAc. The method, boiled down:
as §1

Assay [9] concerns the target Gal(b1-4)GlcNAc(b1-3)[Gal(b1-4)GlcNAc(b1-6)]GalNAc. An outline of the steps: as §1
Assay [10] has as its target Gal3S(b1-4)GlcNAc6S. An outline of the steps: as §1
Assay [11] has as its target Neu5Ac(a2-3)Gal(b1-3)[Neu5Ac(a2-6)]GalNAc. An outline of the steps:
as §1

Assay [12] has as its target Neu5Ac(a2-6)Gal(b1-4)GlcNAc(b1-3)Gal(b1-4)GlcNAc. An outline of the steps:
as §1

Assay [13] addresses Neu5Ac(b1-6)GalNAc. The method, boiled down:
as §1

In assay [14] the target is Neu5Gc(a2-3)Gal(b1-4)[Fuc(a1-3)]GlcNAc. The method, boiled down: as §1
Assay [15] addresses Fuc(a1-2)Gal(b1-3)GalNAc(b1-3)Gal(b1-4)Glc. An outline of the steps:
as §1

The target in assay [16] is Fuc(a1-2)[GalNAc(a1-3)]Gal. An outline of the steps:
as §1

For assay [17], the target named is Gal(a1-2)Gal. An outline of the steps: as §1
The target in assay [18] is Gal(b1-4)GlcNAc(b1-3)Gal(b1-4)[Fuc(a1-3)]GlcNAc(b1-3)Gal(b1-4)[Fuc(a1-3)]GlcNAc. The method, boiled down:
as §1

The target in assay [19] is Gal(b1-4)GlcNAc(b1-6)[Gal(b1-3)]GlcNAc. The method, boiled down: as §1
The target of assay [20] is Gal6S(b1-4)Glc6S. The method, boiled down: as §1
The target in assay [21] is Glc(a1-4)Glc. The method, boiled down:
as §1

The target in assay [22] is Kdn(a2-3)Gal(b1-3)GlcNAc. An outline of the steps: as §1
Assay [23] deals with Man(a1-2)Man(a1-2)Man(a1-3)[Man(a1-2)Man(a1-3)[Man(a1-2)Man(a1-6)]Man(a1-6)]Man(b1-4)GlcNAc(b1-4)GlcNAc. The method, boiled down: as §1
For assay [24], the target named is Man(a1-2)Man(a1-2)Man(a1-6)[Man(a1-3)]Man. The method, boiled down: as §1
In assay [25] the target is Man(a1-2)Man(a1-3)[Man(a1-2)Man(a1-6)]Man. An outline of the steps:
as §1

For assay [26], the target named is Man(a1-2)Man(a1-3)[Man(a1-3)[Man(a1-6)]Man(a1-6)]Man(b1-4)GlcNAc(b1-4)GlcNAc. The method, boiled down:
as §1

Assay [27] deals with Neu5Ac(a2-3)Gal. The method, boiled down:
as §1

Assay [28] has as its target Neu5Ac(a2-3)Gal(b1-3)GlcNAc6S. An outline of the steps: as §1
Assay [29] has as its target Neu5Ac(a2-3)Gal(b1-3)[Neu5Ac(a2-3)Gal(b1-4)]GlcNAc. The method, boiled down: as §1
The target of assay [30] is Neu5Ac(a2-3)Gal(b1-4)GlcNAc(b1-3)Gal(b1-4)GlcNAc. An outline of the steps:
as §1

Assay [31] deals with Neu5Ac(a2-3)Gal(b1-4)[Fuc(a1-3)]GlcNAc(b1-3)Gal(b1-4)[Fuc(a1-3)]GlcNAc(b1-3)Gal(b1-4)[Fuc(a1-3)]GlcNAc. The method, boiled down: as §1
Assay [32] concerns the target Neu5Ac(a2-3)Gal(b1-4)[Fuc(a1-3)]GlcNAc6S. An outline of the steps:
as §1

Assay [33] has as its target Neu5Ac(a2-6)Gal(b1-4)GlcNAc(b1-2)Man(a1-3)[Neu5Ac(a2-6)Gal(b1-4)GlcNAc(b1-2)Man(a1-6)]Man(b1-4)GlcNAc(b1-4)GlcNAc. An outline of the steps:
as §1

Assay [34] addresses Neu5Gc(a2-3)Gal(b1-3)GlcNAc. The method, boiled down:
as §1

B1: Siglec-H (Mus musculus), Q4QQK7 (protein)
chain: MLLSRLLPLLWVLKWASGNCFILPREVIGTYPSLTLELQSVTVQEGLCVLVPCHLIEYPMNRWSDAAFGYWFHEGENTHPDSLVATNKPYQLVQKEMQSRFHFSGDCSLDIRDAQKGDNGSYFFRLEKGGKTWNFCEERISVHVTDLTHSPNISIPQTLELGRPTNVMCSVPWACERGTPPIFSWMSAALISLGPTTTLSSVLTLTPRLQDHGTNLTCQVTFPGAGVTVQKTIQLNVTYNSQNSTAHVSGRVGPGKPRPLADVVQVAMGEAAIKFLLLGICFFFLSKRSHTKRVERPATHMDQAHAVMD
With B1, the “glycan array binding signal (z-score)” value was -0.112 in assay [1]; 2.48 in assay [2]; 2.46 in assay [3]; -0.271 in assay [4]; -0.236 in assay [5]; -0.188 in [6]. Further, the “glycan array binding signal (z-score)” value is -0.31 in [7]; -0.348 in assay [8]; 6.24 in assay [9]; -0.224 in assay [10]; 2.4 in [11]; 1.02 in assay [12]. The entries for the “glycan array binding signal (z-score)” value in [13] and in assay [14] were 0.697 and -0.29, respectively.

B2: CVNH0 (Neurospora crassa), Q7S6U4 (protein)
chain: GSHIGPYMSFHVTAEDARIEVRDNRTILFARLRREDGEWNDASYELDQIIGNNDGHFQWGGQNFTETAEDIRFHPKEGAAEQPILRARLRDCNGEFHDRDVNLTEIVENVNGEFQAKF
As to B2, the “glycan array binding signal (z-score)” value is -0.372 in assay [1]; 3.75 in [15]; -0.436 in [16]; -0.423 in [17]; -0.427 in [8]; -0.186 in assay [18]. The “glycan array binding signal (z-score)” value was -0.381 in assay [19]; -0.362 in assay [20]; -0.391 in assay [21]; -0.44 in assay [22]; 3.89 in assay [23]; 3.68 in [24]. For the same molecule, the “glycan array binding signal (z-score)” value was 4.06 in [25]; -0.376 in [26]; -0.431 in [27]; 0.204 in assay [28]; -0.411 in assay [29]; -0.351 in assay [30]. In addition, the “glycan array binding signal (z-score)” value in assay [31] is -0.226; in [32] it was -0.433; in assay [33], -0.408; in assay [34] it was -0.433.
